# Screening data: PubChem BioAssay, several laboratories
# MazF activator = activators of E. coli MazEF toxin-antitoxin RNase, primary screen, biochemical, fluorescence, uHTS | FAM/BHQ RNA-DNA oligo cleavage fluorescence, 5 h | activation, % at 20 µM | 350,000 compounds, 0.32% hits | AID 504720, 2011; in the data active = activation above about 50%
# Target sequence (P0AE70 whole entry, looked up): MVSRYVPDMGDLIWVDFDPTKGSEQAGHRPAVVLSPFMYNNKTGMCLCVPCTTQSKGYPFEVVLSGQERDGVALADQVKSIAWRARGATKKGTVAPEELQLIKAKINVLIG
# BoNT F protease = BoNT/F light chain protease inhibitors, primary screen, biochemical, flow cytometry, MLPCN library | 360,000 compounds, 0.22% hits | Multiplex microsphere protease cleavage assay | Botulinum neurotoxin type F light chain protease (Clostridium botulinum) | inhibition, % at 10 µM; in the data active = inhibition above about 35%, passing the limit was not always enough; inconclusive = no clear call, values can overlap the other calls; note: plate controls were buffer without enzyme for full effect and enzyme alone for no effect
# BoNT-A LC inh2 = BoNT/A light chain protease inhibitors, primary screen, biochemical, flow cytometry, MLPCN library. Botulinum neurotoxin type A light chain protease (Clostridium botulinum A str. ATCC 3502). multiplex microsphere protease substrate cleavage. inhibition, % at 10 µM. 360,000 compounds, 0.17% hits; note: plate controls were buffer without enzyme for full effect and enzyme alone for no effect
# Anthrax LF inh2 = Bacillus anthracis LF protease inhibitors, primary screen, biochemical, multiplex microsphere, MLPCN library | Lethal factor (Bacillus anthracis), P15917 | 360,000 compounds, 0.12% hits | AID 588501, 2011 | multiplex microsphere protease cleavage assay | inhibition, % at 10 µM; note: plate controls were buffer without enzyme for full effect and enzyme alone for no effect
# PfHsp40 yeast = rescue of yeast from PfHsp40 toxicity, primary screen, S. cerevisiae, ATP luminescence | AID 504582, 2011 | 340,000 compounds, 0.68% hits | growth rescue, % at 12.5 µM | S. cerevisiae expressing PfHsp40, growth rescue; in the data active = growth rescue above about 28%, passing the limit was not always enough; inconclusive = no clear call, values can overlap the other calls;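 note: yeast W303a lacking pdr1 and pdr3 grown in galactose medium; growth measured after three days at 30 °C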
# Autofluor counter = compound fluorescence in toxin protease inhibitor counterscreen; compound autofluorescence counterscreen, microsphere flow cytometry; stronger effect = higher value; fluorescence intensity (test concentration not listed); 360,000 compounds, 3.1% hits; in the data active = fluorescence intensity above about 16000; inconclusive = no clear call, values can overlap the other calls
# Active calls of the source: *; ? = inconclusive; · = no result shown. A selection: hits, their analogues and other compounds. The true share with any hit is near 4.3%. Cut-off read from the data, not from the text of the source, unless noted: active = inhibition above about 30%; inconclusive = no clear call, values can overlap the other calls; inactive = below that.
SMILES,MazF activator,BoNT F protease,BoNT-A LC inh2,Anthrax LF inh2,PfHsp40 yeast,Autofluor counter
Nc1c(C(=O)NC2CCCC2)sc2nc(-c3cccs3)ccc12,52*,25,18,14,0,3069
C=CCn1c(COc2ccc(Cl)cc2)nnc1SCC(=O)c1c(N)n(C)c(=O)n(C)c1=O,-15,-1,-1,-3,-1,4432
Clc1ccc(N(CC2CO2)CC2CO2)cc1 (stereo not drawn),-4,8,-1,-6,-1,?
C=CCNCCOCCOc1ccc(C)cc1[N+](=O)[O-],-2,2,1,-3,1,21806*
CC(C)Oc1ccc(C(=O)O)c(C(=O)O)c1,0,-5,?,-1,1,25281*
Cc1ccccc1CN1CCN(CC(=O)NCc2ccccc2)C1=O,-3,-2,-3,-1,3,20841*
CCN(CC)S(=O)(=O)c1cc(C(=O)Oc2ccccc2OC)ccc1OC,4,4,1,3,19,22741*
Cc1c(COc2ccc3ccccc3c2)nnn1CC(=O)NS(=O)(=O)c1ccccc1C(F)(F)F,·,-2,0,5,·,3979
COc1ccc(S(=O)(=O)Nc2cc(C(=O)NCCCOC(C)C)ccc2N2CCOCC2)cc1,3,0,-1,-1,0,4254
Clc1cccc(Cl)c1CON/C=N/c1ncnc2sccc12,-1,5,0,-4,1,2094
COc1ccc(OC)c(CN2CCN(C(=O)CNC(=O)c3ccc(C(C)(C)C)cc3)CC2)c1,4,-5,0,0,-1,4043
CC(C)(C)c1ccc(-c2nc(C#N)c(NCc3cccnc3)o2)cc1,1,-8,-3,-3,2,17505*
CCCCCCCN1C2=NCCCN2c2ccccc21,926*,-3,0,0,0,4584
CCCNC(=O)CS(=O)Cc1nc(-c2ccccc2C)oc1C (stereo not drawn),-10,-21,-2,-6,-1,6459
Cc1cc(C)cc(NC(=O)CSc2ccc(-c3ccccn3)nn2)c1,1,-12,-2,-5,?,6025
CC(=O)c1cccc(NC(=O)c2ccc3c(c2)C(=O)N(Cc2cccnc2)C3=O)c1,4,-8,-1,-1,2,4950
COc1ccc(C2c3c(oc4ccccc4c3=O)C(=O)N2Cc2ccncc2)cc1OC (stereo not drawn),7,·,·,·,·,·
COc1ccc(C)cc1NC(=O)c1ccc2c(c1)OCO2,-2,2,2,0,0,21822*
O=C1CCCN1CCCNC(=S)Nc1ccc(F)cc1,-9,-4,-1,-2,-1,1956
FC(F)(F)c1ccc2c(c1)n(Cc1ccccc1)c1[n+]2CCCCC1,1,17,7,-2,-2,20850*
Cc1cccc(C(=O)N/N=C/c2ccncc2)c1,1,-3,-2,-2,-1,16845*
CCn1ncc(C2=NOC(C(=O)N3CCC(C(N)=O)CC3)C2)c1C (stereo not drawn),3,4,?,-7,0,21518*
Cc1ccc(NC(=O)COc2ccc(Br)cn2)cc1,-2,-5,-1,-10,-1,5182
Nc1nnc(CCN2C(=O)CSC2=O)s1,-8,-4,-2,0,-1,24168*
C=CCN1C(=O)CSc2ccc(C(=O)NC3CCCCC3)cc21,-3,4,2,0,0,5449
SMILES,MazF activator,BoNT F protease,BoNT-A LC inh2,Anthrax LF inh2,PfHsp40 yeast,Autofluor counter
CS(=O)(=O)N1CCN(C(=O)c2ccc(Br)s2)CC1,-1,2,1,-1,-1,20324*
Cc1ccc(C)c(-n2nnnc2SCC(=O)NNC(=O)c2ccco2)c1,1,-2,0,-3,4,3388
COC(=O)CN(C)C1CC(=O)N(c2ccc(Cl)cc2)C1=O (stereo not drawn),6,-2,0,0,1,22599*
CC(NC(=O)c1ccncc1)C(C)(C)C (stereo not drawn),-9,4,6,-13,1,21180*
CC(C)c1nnc(NC(=O)C2CCCCC2)s1,4,-18,-1,-10,0,4719
COc1cc(OC)cc(-c2nnc(SCc3cccc(C(=O)O)c3)o2)c1,2,1,2,0,-1,22846*
C/C(CC(=O)NCc1ccco1)=N\NC(=O)Cc1cccc2ccccc12,-1,1,-1,1,1,3619
COc1ccc(CCNc2ccncn2)cc1OC,1,3,2,0,1,23028*
COc1ccc(CNCCc2ccc(Cl)cc2)cc1OCc1ccccc1,-4,-6,0,-8,0,4696
CCCOc1ccc(C2C(=O)N(C3CCCCC3)CC(=O)N2CCC)cc1OC (stereo not drawn),0,2,0,1,-1,20044*
CCCOc1ccc(C(=O)NNC(=S)NC(C)=O)cc1,3,·,·,·,52*,·
CCOC(CNC(=O)c1ccc2c(c1)nc(C)n2-c1cccc(F)c1)OCC,-2,-4,-1,-4,0,23358*
O=C(CC1C(=O)NCCN1C(=O)Nc1ccccc1)Nc1ccc(F)cc1 (stereo not drawn),5,?,-10,-8,-1,4628
CC1(C)NC(=O)N(CC(O)CN2CCCCC2)C1=O (stereo not drawn),-3,1,?,1,-1,19639*
Cc1nonc1CC(=O)NC1CCCc2c1cnn2-c1ccc(F)cc1F (stereo not drawn),5,1,-1,1,-1,5586
O=C(c1ccc2c(c1)OCO2)N(Cc1cccs1)C1(C(=O)NC2CCCCC2)CCCCC1,-2,28,1,1,68*,2648
COc1ccc(C(O)c2nc(-c3cccc(F)c3)cs2)cc1 (stereo not drawn),·,-12,0,1,·,3083
O=C(CN1CCC(c2nc3ccccc3[nH]2)CC1)Nc1ccc2c(c1)OCO2,0,3,4,-5,0,21412*
CCOC(=O)C=C(C(=O)OCC)C(=O)OCC,-18,-4,-1,0,-1,4493
O=C(CC1CCCC1)N1CCN(S(=O)(=O)c2ccccc2)CC1,-8,-15,-1,-8,-1,3750
